Unmarked numbers belong to inactive results. Results filed as inconclusive are left out. Where a call stands in place of a potency, no number is given. Activity calls are given as the source filed them. Unless noted, the call rests on the fitted dose curve; in most records, active means well fitted curve in the direction sought with a large enough effect in the repeat runs; inconclusive means weak or mixed curves; inactive means no such curve, though single readings can be large; an effect the other way counts as inactive or inconclusive.
Assays:
[1] = qHTS assay to identify small molecule antagonists of the estrogen related receptor (ERR) signaling pathway from Tox21 library - cell viability counter screen (AID 1224834); further: nearly all actives have a fitted effect of over 30% in size
Procedure, shortened: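 ERR cells, 2,000/well; 6 h settle at 37 C/5% CO2; pin-tool compound transfer in DMSO; 17.5 h at 37 C; CellTiter-Fluor, 30 min; fluorescence intensity.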

[2] = molecular target: Luciferin 4-monooxygenase (Photinus pyralis) (UniProt P08659); assay: qHTS assay to identify small molecule inhibitors of firefly luciferase (AID 1224835); further: nearly all actives have a fitted effect of over 25% in size
Procedure, shortened: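 Inhibition of purified Photinus luciferase is measured by luminescence. Substrate levels (D-luciferin, ATP) sit at their KM values. Each compound is tested in a concentration series.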

[3] = qHTS assay to identify small molecule agonists of the constitutive androstane receptor (CAR) signaling pathway - cell viability counter screen (AID 1224836); further: nearly all actives have a fitted effect of over 45% in size
Procedure, shortened: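 HepG2 cells stably carrying hCAR and a CYP2B6-2.2kb reporter were plated 4 h, then given compounds at 15 concentrations plus PK11195 (final 0.75 uM). After 23 h at 37 C, viability was read by CellTiter-Fluor fluorescence.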

[4] = qHTS assay to identify small molecule antagonists of the constitutive androstane receptor (CAR) signaling pathway - cell viability counter screen (AID 1224837); further: nearly all actives have a fitted effect of over 45% in size
Procedure, shortened: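 Viability was measured with CellTiter-Fluor in a HepG2 line carrying stably transfected hCAR and a CYP2B6-2.2kb construct. Cells were exposed for 23 hr at 37 C to 15 compound concentrations with 50 nM CITCO as agonist.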

[5] = molecular target: Nuclear receptor subfamily 1 group I member 3 (Homo sapiens) (UniProt Q14994); assay: qHTS assay to identify small molecule agonists of the constitutive androstane receptor (CAR) signaling pathway (AID 1224839);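 further: HepG2 cells stably carrying human CAR and a CYP2B6 luciferase reporter; nearly all actives have a fitted effect of over 15% in size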
Procedure, shortened: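 HepG2 cells stably expressing hCAR and a CYP2B6-2.2kb luciferase reporter were treated with compounds at 15 concentrations plus 0.75 uM PK11195 (final) for 24 h at 37 C; luminescence was read after ONE-Glo addition.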

[6] = qHTS assay to identify small molecule antagonists of the estrogen related receptor signaling pathway with the pleiotropic PPARgamma coactivator (PGC) from Tox21 10K library - cell viability counter screen (AID 1224840; active means well fitted cell-killing curve with a large enough effect in the repeat runs, not every such curve was filed as active; further: nearly all actives have a fitted effect of over 40% in size)
Procedure, shortened: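 Multiplexed viability counter screen in the PGC/ERR cell line: cells treated with DMSO-dissolved compounds for 17.5 hours at 37 C, then viability measured as CellTiter-Fluor fluorescence.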

[7] = molecular target: Thyrotropin receptor (Homo sapiens) (UniProt P16473); assay: qHTS assay to identify small molecule agonists of the thyroid stimulating hormone receptor (TSHR) signaling pathway (AID 1224843; calls by dose curve; further: nearly all actives have a fitted effect of over 45% in size; further: potency means the concentration at half of the fitted maximal effect)
Procedure, shortened: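 A cell-based cAMP HTRF format was run in TSHR-transfected HEK293 cells, 800 per well. Treatment: 30 min, room temperature. Detection: 1 h with labelled cAMP and anti-cAMP cryptate. Concentration-response over 15 points, three replicates.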

[8] = qHTS assay to identify small molecule agonists of the hypoxia (HIF-1) signaling pathway - cell viability counter screen (AID 1224844; calls by dose curve; further: nearly all actives have a fitted effect of over 50% in size)
Procedure, shortened: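 Cytotoxicity was measured in parallel with the HRE-driven beta-lactamase readout: after 17 hrs of compound exposure at 37C, HRE-bla ME-180 cells received CellTiter-Glo and luminescence was recorded 30 min later.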

[9] = qHTS assay to identify small molecule agonists of H2AX (AID 1224845; active means well fitted activation curve with a large enough effect in the signal ratio in the repeat runs, not every such curve was filed as active; the % refers to the signal ratio)
Procedure, shortened: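 Phospho-H2AX Ser139 measured by HTRF (ex 320 nm; em 665 and 620 nm) after 24 hr antibody incubation. Compounds, 15 concentrations, 0.76% DMSO, were applied to CHO-K1 cells for 3hr at 37C before lysis.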

[10] = qHTS assay to identify small molecule agonists of the hypoxia (HIF-1) signaling pathway (AID 1224846; active means well fitted activation curve with a large enough effect in the signal ratio in the repeat runs, not every such curve was filed as active; the % refers to the signal ratio)
Procedure, shortened: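 Compounds from the Tox21 10K library, dissolved in DMSO, are tested for induction of a hypoxia response element–controlled beta-lactamase reporter in ME-180 cells. Exposure lasts 17 hrs at 37C after a 5 hr settling period, followed by CCF4-AM FRET substrate.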

[11] = qHTS assay to identify small molecule agonists of H2AX - cell viability counter screen (AID 1224847; calls by dose curve; further: top concentration of the series differs between compounds; nearly all actives have a fitted effect of over 30% in size)
Procedure, shortened: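 Wild-type CHO-K1 cells (10% FBS medium) were plated overnight at 37C, exposed to compounds at 15 concentrations for 3 hr at 37C (0.76% DMSO final), and viability was read as CellTiter-Glo luminescence after 30 min at room temperature.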

[12] = qHTS RealTime-Glo MT Cell Viability Assay in HepG2 cells - 24 hour (AID 1224867); further: nearly all actives have a fitted effect of over 50% in size
Procedure, shortened: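 HepG2 cells (600/well) were dispensed with RealTime-Glo reagents, incubated 5 h at 37 °C, then treated with compounds in DMSO for up to 40 h. Nonlytic NanoLuc luminescence reflecting viable cells was read at each stated time point.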

[13] = A CellTox Green Cytotoxicity Assay to monitor cytotoxicity in HEK293 cells - 0 hour (AID 1224869); further: nearly all actives have a fitted effect of over 50% in size
Procedure, shortened: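 Cells (HEK293, 600/well) and dye reagent are dispensed together. After 5 h at 37 C, 23 nL compound is pinned in. Plates stay at 37 C for 40 h with fluorescence read at 0h, 8h, 16h, 24h, 32h and 40h.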

[14] = qHTS RealTime-Glo MT Cell Viability Assay in HepG2 cells - 40 hour (AID 1224870); further: nearly all actives have a fitted effect of over 50% in size
Procedure, shortened: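 Real-time viability: cells seeded at 600 per well together with NanoLuc and cell-permeant prosubstrate, compounds added after 5 h incubation. Luminescence tracked at 0, 8, 16, 24, 32 and 40 h of exposure.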

[15] = qHTS RealTime-Glo MT Cell Viability Assay in HEK293 cells - 32 hour (AID 1224868)
Procedure, shortened: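 HEK293 cells seeded with NanoLuc/prosubstrate reagent, rested 5 h at 37 C, then dosed and kept at 37 C up to 40 h. Nonlytic real-time luminescence from viable cells read at 0, 8, 16, 24, 32 and 40 h.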

[16] = qHTS assay to identify small molecule antagonists of the estrogen related receptor signaling pathway with the pleiotropic PPARgamma coactivator (PGC) from Tox21 10K library (AID 1224841; call rule not given here; further: potency means the concentration at half of the fitted maximal effect)
Procedure, shortened: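 Steps: plate 2,000 PGC/ERR cells per well; incubate 6 h at 37 C with 5% CO2; transfer compounds from DMSO stocks by pin tool; incubate 18 h at 37 C; add One-Glo; measure luminescence 30 min later.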

[17] = qHTS assay to identify small molecule agonists of the estrogen related receptor signaling pathway with the pleiotropic PPARgamma coactivator (PGC) from Tox21 10K library (AID 1224842); further: nearly all actives have a fitted effect of over 15% in size; further: potency means the concentration at half of the fitted maximal effect
Procedure, shortened: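 Luminescence from One-Glo (30 min, room temperature) measured after PGC/ERR cells had 18 h at 37 C with pinned compound (23 nL in DMSO). Cells had been seeded at 2,000 per well and pre-incubated 6 h.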

[18] = qHTS assay to identify small molecule antagonists of the estrogen related receptor (ERR) signaling pathway from Tox21 library (AID 1224848); further: nearly all actives have a fitted effect of over 50% in size
Procedure, shortened: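 ERR cell line, 2,000 cells/well. 6 h settle, then compound (DMSO) added; 18 h at 37 C; ONE-Glo luminescence after 30 min RT.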

[19] = qHTS assay to identify small molecule agonists of the estrogen related receptor (ERR) signaling pathway from Tox21 library (AID 1224849; calls by dose curve; further: nearly all actives have a fitted effect of over 15% in size); details: ERR reporter cell line, ONE-Glo luciferase, 18 h; at 92.4 µM (top of the series) unless noted
Procedure, shortened: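 Cells carrying the ERR reporter were plated and allowed to settle for 6 h, exposed to library compounds for 18 h at 37 C, then lysed with ONE-Glo and luminescence measured.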

Nuclear receptor subfamily 1 group I member 3 (Homo sapiens), sequence (Q14994 whole entry, looked up): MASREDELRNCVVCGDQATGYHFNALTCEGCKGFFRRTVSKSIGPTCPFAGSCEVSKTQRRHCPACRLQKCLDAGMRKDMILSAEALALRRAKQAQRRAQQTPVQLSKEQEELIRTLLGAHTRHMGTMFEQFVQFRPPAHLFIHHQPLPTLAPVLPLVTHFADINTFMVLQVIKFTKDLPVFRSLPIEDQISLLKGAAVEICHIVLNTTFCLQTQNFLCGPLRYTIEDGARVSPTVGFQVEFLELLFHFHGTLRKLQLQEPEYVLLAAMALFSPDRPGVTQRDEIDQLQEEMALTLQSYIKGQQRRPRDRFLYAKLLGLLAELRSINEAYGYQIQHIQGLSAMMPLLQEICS
Luciferin 4-monooxygenase (Photinus pyralis), sequence (P08659 whole entry, looked up): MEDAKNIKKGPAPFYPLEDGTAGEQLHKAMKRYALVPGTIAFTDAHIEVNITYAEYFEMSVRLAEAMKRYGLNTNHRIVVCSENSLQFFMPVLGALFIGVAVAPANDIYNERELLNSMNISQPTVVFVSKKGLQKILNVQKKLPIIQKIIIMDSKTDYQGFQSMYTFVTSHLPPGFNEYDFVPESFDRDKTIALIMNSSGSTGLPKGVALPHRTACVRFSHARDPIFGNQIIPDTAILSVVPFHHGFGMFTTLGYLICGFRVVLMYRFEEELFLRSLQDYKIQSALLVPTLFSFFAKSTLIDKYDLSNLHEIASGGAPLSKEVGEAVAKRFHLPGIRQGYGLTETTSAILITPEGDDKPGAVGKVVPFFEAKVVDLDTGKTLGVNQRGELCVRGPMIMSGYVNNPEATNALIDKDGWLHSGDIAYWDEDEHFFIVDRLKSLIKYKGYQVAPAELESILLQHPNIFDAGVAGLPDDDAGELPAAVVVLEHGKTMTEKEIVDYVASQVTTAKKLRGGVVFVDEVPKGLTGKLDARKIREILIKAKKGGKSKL
Thyrotropin receptor (Homo sapiens), sequence (P16473 whole entry, looked up): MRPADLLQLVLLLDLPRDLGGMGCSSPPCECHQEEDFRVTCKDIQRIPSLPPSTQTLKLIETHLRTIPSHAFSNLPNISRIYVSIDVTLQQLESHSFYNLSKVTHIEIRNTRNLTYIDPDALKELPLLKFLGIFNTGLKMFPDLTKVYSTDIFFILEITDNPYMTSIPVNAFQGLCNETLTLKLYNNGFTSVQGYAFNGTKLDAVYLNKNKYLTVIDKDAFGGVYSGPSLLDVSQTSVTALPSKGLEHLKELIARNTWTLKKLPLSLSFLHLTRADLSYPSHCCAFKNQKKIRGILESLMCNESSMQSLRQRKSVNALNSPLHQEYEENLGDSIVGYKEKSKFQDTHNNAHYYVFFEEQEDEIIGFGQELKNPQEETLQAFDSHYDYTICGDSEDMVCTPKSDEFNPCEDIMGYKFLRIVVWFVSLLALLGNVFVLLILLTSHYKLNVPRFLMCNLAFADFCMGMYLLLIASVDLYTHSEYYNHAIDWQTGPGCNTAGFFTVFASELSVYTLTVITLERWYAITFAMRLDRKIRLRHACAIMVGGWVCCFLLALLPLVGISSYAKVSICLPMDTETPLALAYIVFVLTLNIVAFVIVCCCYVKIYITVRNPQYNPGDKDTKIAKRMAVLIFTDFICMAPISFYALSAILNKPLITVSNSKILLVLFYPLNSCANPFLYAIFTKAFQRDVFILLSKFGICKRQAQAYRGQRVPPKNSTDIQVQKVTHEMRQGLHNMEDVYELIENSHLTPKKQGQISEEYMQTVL

COc1ccc(OC)c(OC)c1
Potency [1]: inactive
Potency [2]: inactive
Potency [3]: inactive
Potency [4]: inactive
Potency [5]: inactive
Potency [6]: inactive
Potency [7]: inactive
Potency [8]: inactive
Potency [9]: inactive
outcome [10]: inactive
Potency [11]: inactive
Potency [12]: inactive
Potency [13]: inactive
Potency [14]: inactive

COc1ccccc1OC(=O)Oc1ccccc1OC
Potency [1]: inactive
Potency [2]: inactive
Potency [3]: inactive
Potency [4]: inactive
Potency [5]: inactive
Potency [6]: inactive
Potency [7]: inactive
Potency [8]: inactive
Potency [9]: inactive
outcome [10]: inactive
Potency [11]: inactive
Potency [12]: inactive
Potency [15]: inactive
Potency [13]: inactive
Potency [14]: inactive

CN1CCC(=C2c3ccccc3C=Cc3ccccc32)CC1
Potency [1]: inactive
Potency [2]: inactive
Potency [3]: inactive
Potency [4]: inactive
Potency [5]: inactive
Potency [6]: inactive
Potency [16]: inactive
Potency [17]: inactive
Potency [7]: inactive
Potency [9]: inactive
Potency [11]: inactive
Potency [18]: inactive
activity change, positive = activation [19]: 5.98% [at 42.5 µM]
Potency [13]: inactive
Potency [14]: inactive

C=CCCCCCC
Potency [1]: inactive
Potency [2]: inactive
Potency [3]: inactive
Potency [4]: inactive
Potency [5]: inactive
Potency [6]: inactive
Potency [16]: inactive
Potency [7]: inactive
Potency [8]: inactive
Potency [9]: inactive
Potency [18]: inactive
activity change, positive = activation [19]: 4.67%
Potency [12]: inactive
Potency [15]: inactive
Potency [13]: inactive
Potency [14]: inactive

Oc1ccc(C(O)CNCCCCCCNCC(O)c2ccc(O)c(O)c2)cc1O (configuration not stated)
Potency [1]: inactive
Potency [2]: inactive
Potency [3]: inactive
Potency [4]: inactive
Potency [6]: inactive
Potency [17]: 7.5 µM (active)
Potency [7]: 6.68 µM (active)
Potency [8]: inactive
outcome [10]: inactive
Potency [11]: inactive
Potency [18]: inactive
activity change, positive = activation [19]: 1.29% [at 42.5 µM]
Potency [12]: inactive
Potency [15]: inactive
Potency [13]: inactive
Potency [14]: inactive

Cn1c(NCCN(CCO)CCCc2ccc([N+](=O)[O-])cc2)cc(=O)n(C)c1=O
Potency [1]: inactive
Potency [2]: inactive
Potency [3]: inactive
Potency [4]: inactive
Potency [6]: inactive
Potency [16]: inactive
Potency [7]: inactive
Potency [8]: inactive
Potency [9]: inactive
outcome [10]: inactive
Potency [18]: inactive
activity change, positive = activation [19]: 4.48% [at 42.5 µM]
Potency [12]: inactive
Potency [15]: inactive
Potency [13]: inactive
Potency [14]: inactive

Nc1nc(N)c2nc(CNc3ccc(C(=O)N[C@@H](CCC(=O)O)C(=O)O)cc3)cnc2n1
Potency [1]: inactive
Potency [2]: inactive
Potency [3]: inactive
Potency [4]: inactive
Potency [5]: inactive
Potency [6]: inactive
Potency [16]: 0.114 µM (active)
Potency [7]: inactive
Potency [8]: inactive
Potency [11]: inactive
activity change, positive = activation [19]: -62.3%
Potency [12]: inactive
Potency [13]: inactive
Potency [14]: inactive

N#Cc1c(F)cccc1F
Potency [1]: inactive
Potency [2]: inactive
Potency [3]: inactive
Potency [4]: inactive
Potency [5]: inactive
Potency [7]: inactive
Potency [8]: inactive
Potency [9]: inactive
outcome [10]: inactive
Potency [11]: inactive
Potency [12]: inactive
Potency [15]: inactive
Potency [13]: inactive
Potency [14]: inactive

Nc1ccc(C(=O)N2CC3CC(CN(Cc4ccccc4)C3)C2)cc1
Potency [1]: inactive
Potency [2]: inactive
Potency [3]: inactive
Potency [4]: inactive
Potency [5]: inactive
Potency [6]: inactive
Potency [17]: inactive
Potency [7]: inactive
Potency [8]: inactive
Potency [9]: inactive
Potency [11]: inactive
Potency [18]: inactive
activity change, positive = activation [19]: -11% [at 42.5 µM]
Potency [12]: inactive
Potency [15]: inactive
Potency [13]: inactive
Potency [14]: inactive

Cc1ncsc1CCO
Potency [1]: inactive
Potency [2]: inactive
Potency [3]: inactive
Potency [4]: inactive
Potency [5]: inactive
Potency [6]: inactive
Potency [7]: inactive
Potency [8]: inactive
Potency [12]: inactive
Potency [13]: inactive
Potency [14]: inactive

Cl/C(=C\n1cncn1)c1ccc(Cl)cc1Cl
Potency [1]: inactive
Potency [2]: inactive
Potency [3]: inactive
Potency [4]: inactive
Potency [5]: inactive
Potency [6]: inactive
Potency [16]: inactive
Potency [7]: inactive
Potency [8]: inactive
Potency [9]: inactive
outcome [10]: inactive
activity change, positive = activation [19]: -21.8% [at 42.5 µM]
Potency [12]: inactive
Potency [15]: inactive
Potency [13]: inactive
Potency [14]: inactive

Oc1ccc2c(c1)OCO2
Potency [1]: inactive
Potency [2]: inactive
Potency [3]: inactive
Potency [4]: inactive
Potency [5]: inactive
Potency [6]: inactive
Potency [7]: inactive
outcome [10]: inactive
Potency [11]: inactive
Potency [12]: inactive
Potency [15]: inactive
Potency [13]: inactive
Potency [14]: inactive

COC(=O)CSc1cc(N=c2sc(=O)n3n2CCCC3)c(F)cc1Cl
Potency [1]: inactive
Potency [2]: inactive
Potency [3]: inactive
Potency [4]: inactive
Potency [5]: inactive
Potency [6]: inactive
Potency [7]: inactive
Potency [8]: inactive
Potency [9]: inactive
outcome [10]: inactive
Potency [11]: inactive
Potency [12]: inactive
Potency [15]: inactive
Potency [13]: inactive
Potency [14]: inactive
